# Assay results reported in PubChem BioAssay AID1159580 (chemical genetic matrix, 2015).
# Among all 5,500 compounds or so, about 2,000 (36%) were called active. Inconclusive results (about 18%) are left out. The list shows a part of the results. Unmarked numbers belong to inactive results. Rule as the data show it: active = normalized growth mostly below about 0.91 (no sharp cut-off); inconclusive = no clear call, values can overlap the other calls; inactive = mostly above about 0.92.
# Assay: chemical genetic growth profiling, strain panel (AID 1159580);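 also: tested at 20 µM; growth read once vehicle control cultures reached saturation at 30 °C; 1 = growth at the plate median or of vehicle wells; lower values mean less growth of the strain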
# Conditions: S. cerevisiae deletion strains, growth OD
structure (smiles),measurement,setting,value
CC(CC(O)C1OC1(C)C)[C@@H]1CCC2(C)C3=CCC4C(C)(C)C(=O)CCC4(C)C3CC[C@@]12C (stereo partly specified),normalized growth,"locus YJL166W, strain qcr8, hits give low values",0.988
same,normalized growth,"locus YJL168C, strain set2, hits give low values",1.04
same,normalized growth,"locus YJL187C, strain SWE1 (second series), hits give low values",1.03
same,normalized growth,"locus YJL187C, strain SWE1, hits give low values",0.995
same,normalized growth,"locus YKL068W, hits give low values",1.01
same,normalized growth,"locus YKL160W, strain elf1, hits give low values",0.993
same,normalized growth,"locus YKR001C, strain vps1, hits give low values",1.07
same,normalized growth,"locus YKR026C, strain gcn3, hits give low values",1.01
same,normalized growth,"locus YKR091W, strain srl3, hits give low values",0.996
same,normalized growth,"locus YLL001W, strain dnm1, hits give low values",0.949
same,normalized growth,"locus YLL026W, hits give low values",0.998
same,normalized growth,"locus YLL041C, strain sdh2, hits give low values",0.998
same,normalized growth,"locus YLR027C, strain aat2, hits give low values",0.993
same,normalized growth,"locus YLR039C, strain RIC1, hits give low values",1.09
same,normalized growth,"locus YLR058C, strain SHM2, hits give low values",1.04
same,normalized growth,"locus YLR102C, strain apc9, hits give low values",1.04
same,normalized growth,"locus YLR221C, strain rsa3, hits give low values",1.03
same,normalized growth,"locus YLR258W, strain gsy2, hits give low values",1.01
same,normalized growth,"locus YLR262C, strain YPT6 (second series), hits give low values",0.768 (active)
same,normalized growth,"locus YLR262C, strain YPT6, hits give low values",1.02
same,normalized growth,"locus YLR268W, strain sec22, hits give low values",1.04
same,normalized growth,"locus YLR320W, strain mms22, hits give low values",1.03
same,normalized growth,"locus YLR330W, strain CHS5, hits give low values",1.04
same,normalized growth,"locus YLR342W, strain FKS1, hits give low values",1.02
same,normalized growth,"locus YLR357W, strain rsc2, hits give low values",1.02
same,normalized growth,"locus YLR370C, strain arc18, hits give low values",1.01
same,normalized growth,"locus YLR371W, strain rom2, hits give low values",1.04
same,normalized growth,"locus YLR384C, strain iki3, hits give low values",1
same,normalized growth,"locus YLR418C, strain cdc73, hits give low values",1.09
same,normalized growth,"locus YML016C, strain PPZ1, hits give low values",1.05
same,normalized growth,"locus YML032C, strain rad52, hits give low values",1.04
same,normalized growth,"locus YML120C, strain ndi1, hits give low values",0.995
same,normalized growth,"locus YML124C, strain tub3, hits give low values",1.03
same,normalized growth,"locus YMR058W, strain fet3, hits give low values",1.01
same,normalized growth,"locus YMR078C, strain ctf18, hits give low values",1.05
same,normalized growth,"locus YMR125W, strain sto1, hits give low values",1
same,normalized growth,"locus YMR129W, hits give low values",1
same,normalized growth,"locus YMR205C, strain PFK2, hits give low values",0.943
same,normalized growth,"locus YMR223W, strain ubp8, hits give low values",1.03
same,normalized growth,"locus YMR231W, strain pep5, hits give low values",0.98
same,normalized growth,"locus YMR307W, strain GAS1, hits give low values",1.07
same,normalized growth,"locus YNL067W, strain RPL9B, hits give low values",1.03
same,normalized growth,"locus YNL071W, strain lat1, hits give low values",0.996
same,normalized growth,"locus YNL153C, strain GIM3, hits give low values",1.01
same,normalized growth,"locus YNL209W, strain ssb2, hits give low values",1
same,normalized growth,"locus YNL233W, strain BNI4, hits give low values",1.03
same,normalized growth,"locus YNL248C, strain rpa49, hits give low values",0.959
same,normalized growth,"locus YNL250W, strain rad50, hits give low values",1.04
same,normalized growth,"locus YNL271C, strain bni1, hits give low values",1.03
same,normalized growth,"locus YNL298W, strain CLA4, hits give low values",1.02
same,normalized growth,"locus YNL307C, strain MCK1, hits give low values",1.03
same,normalized growth,"locus YNL322C, strain KRE1 (second series), hits give low values",0.989
same,normalized growth,"locus YNR049C, strain mso1, hits give low values",0.995
same,normalized growth,"locus YNR052C, strain pop2, hits give low values",1.04
same,normalized growth,"locus YOL006C, strain TOP1, hits give low values",1.09
same,normalized growth,"locus YOL012C, strain htz1",1.47
same,normalized growth,"locus YOL147C, strain pex11, hits give low values",1.05
same,normalized growth,"locus YOR001W, strain rrp6, hits give low values",0.983
same,normalized growth,"locus YOR061W, strain CKA2, hits give low values",1.03
same,normalized growth,"locus YOR069W, strain VPS5, hits give low values",1.03
same,normalized growth,"locus YOR070C, strain gyp1, hits give low values",1.02
same,normalized growth,"locus YOR080W, strain dia2, hits give low values",1.01
same,normalized growth,"locus YOR083W, strain WHI5, hits give low values",0.994
same,normalized growth,"locus YOR106W, strain vam3, hits give low values",0.982
same,normalized growth,"locus YOR136W, strain idh2, hits give low values",1.03
same,normalized growth,"locus YOR144C, strain elg1, hits give low values",1.04
same,normalized growth,"locus YOR184W, strain ser1, hits give low values",0.955
same,normalized growth,"locus YOR265W, strain rbl2, hits give low values",0.999
same,normalized growth,"locus YOR270C, strain vph1, hits give low values",0.877
same,normalized growth,"locus YOR290C, strain snf2, hits give low values",0.946
same,normalized growth,"locus YOR316C, strain cot1, hits give low values",1.02
same,normalized growth,"locus YPL051W, strain arl3, hits give low values",1.03
same,normalized growth,"locus YPL078C, strain atp4, hits give low values",0.966
same,normalized growth,"locus YPL106C, strain sse1, hits give low values",1.1
same,normalized growth,"locus YPL240C, strain hsp82, hits give low values",1.01
same,normalized growth,"locus YPL241C, strain CIN2, hits give low values",1.05
same,normalized growth,"locus YPR119W, strain clb2, hits give low values",1.04
same,normalized growth,"locus YPR141C, strain kar3, hits give low values",1.05
same,normalized growth,"locus YPR163C, strain tif3, hits give low values",1.04
same,normalized growth,"locus YPR167C, strain met16, hits give low values",1.03
same,normalized growth,"strain wtn01, hits give low values",1.02
